Consider 11 compounds from ChEMBL document CHEMBL3988442, “University of Dundee, Small-Polar-MMV Screening Library” (2021).

Parameters in all cases: scale not given: direction of the effect not stated beside the values
The target in assay [1] is Protein translocase subunit SecA (Escherichia coli (strain K12)) (UniProt P10408). The experiment in a line: Assay to Identify E. coli SecA ATPase Inhibitors. The assay is classed as functional. Conditions: 30 µM.
Assay [2] concerns the target T1, Ubiquitin-activating enzyme e1, putative (Leishmania donovani (strain BPK282A1)) (UniProt E9BSI1).
T1 sequence (whole entry): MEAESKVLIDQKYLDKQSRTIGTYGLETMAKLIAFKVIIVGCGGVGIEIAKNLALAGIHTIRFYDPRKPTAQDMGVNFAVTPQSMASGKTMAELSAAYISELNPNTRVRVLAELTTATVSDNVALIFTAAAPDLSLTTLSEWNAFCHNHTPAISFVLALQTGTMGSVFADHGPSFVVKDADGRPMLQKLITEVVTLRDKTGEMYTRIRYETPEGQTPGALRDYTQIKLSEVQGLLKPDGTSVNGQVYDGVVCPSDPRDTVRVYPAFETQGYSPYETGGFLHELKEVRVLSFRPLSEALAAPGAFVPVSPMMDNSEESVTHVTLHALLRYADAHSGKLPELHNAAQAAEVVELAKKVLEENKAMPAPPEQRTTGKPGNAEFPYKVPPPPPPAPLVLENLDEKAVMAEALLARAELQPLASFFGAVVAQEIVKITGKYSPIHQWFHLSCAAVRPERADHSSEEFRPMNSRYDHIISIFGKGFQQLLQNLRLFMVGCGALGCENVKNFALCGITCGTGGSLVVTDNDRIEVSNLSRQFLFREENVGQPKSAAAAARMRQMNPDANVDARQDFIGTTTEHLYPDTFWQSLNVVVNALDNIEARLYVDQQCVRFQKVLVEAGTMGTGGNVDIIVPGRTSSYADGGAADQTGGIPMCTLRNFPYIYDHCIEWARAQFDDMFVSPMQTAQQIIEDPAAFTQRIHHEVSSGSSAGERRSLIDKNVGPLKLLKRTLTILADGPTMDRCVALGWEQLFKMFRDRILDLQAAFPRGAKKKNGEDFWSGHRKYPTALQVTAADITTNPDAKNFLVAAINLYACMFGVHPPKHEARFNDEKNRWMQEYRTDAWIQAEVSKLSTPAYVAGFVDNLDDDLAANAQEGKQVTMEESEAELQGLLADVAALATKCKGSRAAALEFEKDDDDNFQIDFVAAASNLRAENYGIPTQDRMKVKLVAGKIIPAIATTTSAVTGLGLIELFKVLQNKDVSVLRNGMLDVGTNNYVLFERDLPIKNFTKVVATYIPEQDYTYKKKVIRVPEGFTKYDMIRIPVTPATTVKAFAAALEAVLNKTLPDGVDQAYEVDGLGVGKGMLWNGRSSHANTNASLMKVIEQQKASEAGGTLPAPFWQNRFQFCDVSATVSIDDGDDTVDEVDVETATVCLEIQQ
The experiment in a line: Leishmania donovani Ubiquitin Activating Enzyme (LdE1). The assay is classed as functional. Conditions: 30 µM.

The target in assay [3] is AMP-activated protein kinase, AMPK (Homo sapiens) (UniProt P54646+O43741+P54619+Q9UGJ0+Q9Y478+Q13131+Q9UGI9). The experiment in a line: AMP-dependent Kinase enzyme assay. An in vitro enzyme assay that detects ADP turnover that is directly proportional to AMPK activity. This uses naive AMPK that is activated during the assay with MK-8722. The assay is classed as functional. The following applies: 30 µM.

Assay [4] has as its target Sialic acid-binding Ig-like lectin 9 (Homo sapiens) (UniProt Q9Y336). Put plainly: Hs-Siglec9 ALPHAscreen SOP 20170721. Conditions: 10 µM. Background: In Alpha technology, singlet oxygen from a donor bead excites a nearby acceptor bead.
The test system of the next assay is Trypanosoma cruzi. The experiment in a line: Trypanosoma cruzi phosphomannomutase and mannose-1-phosphate guanylyltransferase assay. The assay is classed as functional. Conditions: 10 µM.
The target of assay [5] is T2, Arginase-2, mitochondrial (Homo sapiens) (UniProt P78540).
T2 sequence (whole entry): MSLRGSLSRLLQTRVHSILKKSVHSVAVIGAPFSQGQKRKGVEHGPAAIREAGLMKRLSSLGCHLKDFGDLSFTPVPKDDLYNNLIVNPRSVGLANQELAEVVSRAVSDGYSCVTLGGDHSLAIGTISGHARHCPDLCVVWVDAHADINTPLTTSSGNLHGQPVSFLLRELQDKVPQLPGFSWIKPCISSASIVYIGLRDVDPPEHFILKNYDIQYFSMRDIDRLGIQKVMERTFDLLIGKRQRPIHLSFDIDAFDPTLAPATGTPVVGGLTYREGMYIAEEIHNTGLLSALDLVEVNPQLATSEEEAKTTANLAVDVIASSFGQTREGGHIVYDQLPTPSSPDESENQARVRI
Put plainly: in vitro enzyme assay to detect the production of urea directly proportional to the activity of Arginase II. Note: in the data most compounds retested in dose-response had high values. The assay is classed as functional. The following applies: 33.3 µM.

Assay [6] addresses T3, Proteasome subunit beta (Trypanosoma cruzi) (UniProt O96673).
T3 sequence (whole entry): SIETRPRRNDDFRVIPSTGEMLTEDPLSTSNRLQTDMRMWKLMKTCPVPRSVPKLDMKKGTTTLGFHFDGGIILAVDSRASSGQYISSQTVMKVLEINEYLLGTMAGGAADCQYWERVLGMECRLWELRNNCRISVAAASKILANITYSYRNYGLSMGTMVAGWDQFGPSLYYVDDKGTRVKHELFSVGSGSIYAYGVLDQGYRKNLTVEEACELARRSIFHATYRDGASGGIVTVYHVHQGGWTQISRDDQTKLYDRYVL
Put plainly: Trypanosoma cruzi proteasome chymotrypsin-like activity (TcProtChymo) assay. Note: in the data most compounds retested in dose-response had high values. The assay is classed as functional. The following applies: 9.37 µM.

The next assay is filed under the species Homo sapiens. The experiment in a line: To identify inhibition of the IFN signalling (Jak-Stat) pathway via expression of an eGFP reporter gene under the control of an IFN-stimulated response element (ISRE) containing MxA promoter. The following applies: 30 µM. The assay is classed as functional. A general note: Reporter assays use an easily measured gene product as a stand-in for the process of interest.

For assay [7], the target named is T4, Tyrosyl-tRNA synthetase, putative (Trypanosoma cruzi (strain CL Brener)) (UniProt Q4DSP6).
T4 sequence (whole entry): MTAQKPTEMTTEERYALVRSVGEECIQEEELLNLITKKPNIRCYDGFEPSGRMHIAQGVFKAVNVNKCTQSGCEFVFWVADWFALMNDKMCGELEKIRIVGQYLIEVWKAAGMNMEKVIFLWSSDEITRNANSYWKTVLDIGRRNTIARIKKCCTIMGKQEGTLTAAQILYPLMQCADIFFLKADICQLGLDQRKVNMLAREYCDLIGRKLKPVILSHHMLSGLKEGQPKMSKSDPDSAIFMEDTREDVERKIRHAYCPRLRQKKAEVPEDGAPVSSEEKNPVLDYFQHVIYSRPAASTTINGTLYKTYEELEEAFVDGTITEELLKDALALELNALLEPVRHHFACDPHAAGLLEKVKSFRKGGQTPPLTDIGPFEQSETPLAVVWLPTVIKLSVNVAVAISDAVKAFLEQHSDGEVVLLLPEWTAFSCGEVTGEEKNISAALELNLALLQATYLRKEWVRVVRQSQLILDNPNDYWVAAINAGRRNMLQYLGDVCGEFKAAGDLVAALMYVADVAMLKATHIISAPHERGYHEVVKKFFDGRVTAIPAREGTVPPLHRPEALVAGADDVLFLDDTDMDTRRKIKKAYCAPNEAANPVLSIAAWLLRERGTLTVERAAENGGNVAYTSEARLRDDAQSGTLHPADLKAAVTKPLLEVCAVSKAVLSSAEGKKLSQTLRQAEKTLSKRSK
Put plainly: Trypanosoma cruzi tyrosyl tRNA synthetase (TcYRS) _High Tyrosine SOP. Note: in the data most compounds retested in dose-response had high values. Conditions: 30 µM. The assay is classed as functional.

The target in assay [8] is T4, Tyrosyl-tRNA synthetase, putative (Trypanosoma cruzi (strain CL Brener)). Put plainly: Trypanosoma cruzi tyrosyl tRNA synthetase (TcYRS) SOP. The assay is classed as functional. Conditions: 30 µM.
For assay [9], the target named is Chromo domain-containing protein 1 (Saccharomyces cerevisiae (strain ATCC 204508 / S288c) (Baker's yeast)) (UniProt P32657). The experiment in a line: ScCHD-1 Enzyme Inhibition Assay. Note: in the data most compounds retested in dose-response had high values. The assay is classed as functional. Conditions: 30 µM.
Chain of Chromo domain-containing protein 1 (Saccharomyces cerevisiae (strain ATCC 204508 / S288c) (Baker's yeast)) (P32657 whole entry, the tested form may be a part): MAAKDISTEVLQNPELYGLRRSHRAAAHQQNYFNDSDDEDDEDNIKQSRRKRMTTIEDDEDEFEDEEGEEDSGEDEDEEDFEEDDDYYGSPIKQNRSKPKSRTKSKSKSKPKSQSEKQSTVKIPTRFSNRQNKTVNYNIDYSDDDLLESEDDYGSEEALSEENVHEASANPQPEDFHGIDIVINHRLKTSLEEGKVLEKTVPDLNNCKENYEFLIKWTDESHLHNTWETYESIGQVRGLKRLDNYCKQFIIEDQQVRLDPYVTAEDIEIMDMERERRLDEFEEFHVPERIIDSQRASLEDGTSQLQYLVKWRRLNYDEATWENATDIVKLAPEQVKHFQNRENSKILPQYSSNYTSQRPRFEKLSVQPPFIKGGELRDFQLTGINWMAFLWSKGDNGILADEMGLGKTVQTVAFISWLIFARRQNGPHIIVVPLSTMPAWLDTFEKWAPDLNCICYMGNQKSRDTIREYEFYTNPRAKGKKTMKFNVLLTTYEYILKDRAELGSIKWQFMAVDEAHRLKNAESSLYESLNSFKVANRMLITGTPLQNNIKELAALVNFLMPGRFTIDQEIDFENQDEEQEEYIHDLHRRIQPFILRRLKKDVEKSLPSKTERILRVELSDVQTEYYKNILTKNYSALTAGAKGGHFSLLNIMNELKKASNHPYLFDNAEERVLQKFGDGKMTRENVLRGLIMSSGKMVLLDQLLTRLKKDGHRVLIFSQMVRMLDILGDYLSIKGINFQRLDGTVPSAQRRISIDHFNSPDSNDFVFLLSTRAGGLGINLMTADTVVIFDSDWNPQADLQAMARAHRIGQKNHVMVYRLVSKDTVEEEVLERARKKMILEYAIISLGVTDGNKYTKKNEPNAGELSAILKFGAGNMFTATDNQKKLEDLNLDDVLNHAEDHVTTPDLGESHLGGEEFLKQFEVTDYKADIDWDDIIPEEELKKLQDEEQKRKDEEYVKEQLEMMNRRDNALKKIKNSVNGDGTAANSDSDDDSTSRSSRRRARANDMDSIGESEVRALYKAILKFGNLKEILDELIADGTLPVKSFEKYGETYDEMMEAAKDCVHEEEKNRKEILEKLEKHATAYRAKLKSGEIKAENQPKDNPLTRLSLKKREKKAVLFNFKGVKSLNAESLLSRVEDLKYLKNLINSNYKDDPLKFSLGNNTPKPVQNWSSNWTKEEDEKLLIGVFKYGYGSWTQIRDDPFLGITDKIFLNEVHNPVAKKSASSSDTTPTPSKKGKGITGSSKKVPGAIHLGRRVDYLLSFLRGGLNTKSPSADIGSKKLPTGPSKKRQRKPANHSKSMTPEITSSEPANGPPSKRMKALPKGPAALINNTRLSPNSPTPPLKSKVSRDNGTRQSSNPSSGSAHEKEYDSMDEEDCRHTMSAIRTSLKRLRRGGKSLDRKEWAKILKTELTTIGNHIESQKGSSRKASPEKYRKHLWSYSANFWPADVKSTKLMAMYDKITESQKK

Each structure is given as a SMILES string. For some of these results: Entries with a potency or affinity are not part of this list.

Chain of Sialic acid-binding Ig-like lectin 9 (Homo sapiens) (Q9Y336 whole entry): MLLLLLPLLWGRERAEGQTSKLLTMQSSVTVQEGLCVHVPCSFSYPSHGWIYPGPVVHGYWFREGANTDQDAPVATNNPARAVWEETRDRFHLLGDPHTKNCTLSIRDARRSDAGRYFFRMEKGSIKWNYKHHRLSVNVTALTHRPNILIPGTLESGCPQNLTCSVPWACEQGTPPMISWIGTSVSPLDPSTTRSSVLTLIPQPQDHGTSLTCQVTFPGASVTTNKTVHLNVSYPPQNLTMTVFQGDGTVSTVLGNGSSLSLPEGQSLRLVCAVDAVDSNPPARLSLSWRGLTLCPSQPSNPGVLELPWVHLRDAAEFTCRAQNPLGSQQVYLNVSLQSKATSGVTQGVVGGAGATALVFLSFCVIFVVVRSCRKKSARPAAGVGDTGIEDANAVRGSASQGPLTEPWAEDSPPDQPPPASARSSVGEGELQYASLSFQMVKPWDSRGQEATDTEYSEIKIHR
Chain of Protein translocase subunit SecA (Escherichia coli (strain K12)) (P10408 whole entry): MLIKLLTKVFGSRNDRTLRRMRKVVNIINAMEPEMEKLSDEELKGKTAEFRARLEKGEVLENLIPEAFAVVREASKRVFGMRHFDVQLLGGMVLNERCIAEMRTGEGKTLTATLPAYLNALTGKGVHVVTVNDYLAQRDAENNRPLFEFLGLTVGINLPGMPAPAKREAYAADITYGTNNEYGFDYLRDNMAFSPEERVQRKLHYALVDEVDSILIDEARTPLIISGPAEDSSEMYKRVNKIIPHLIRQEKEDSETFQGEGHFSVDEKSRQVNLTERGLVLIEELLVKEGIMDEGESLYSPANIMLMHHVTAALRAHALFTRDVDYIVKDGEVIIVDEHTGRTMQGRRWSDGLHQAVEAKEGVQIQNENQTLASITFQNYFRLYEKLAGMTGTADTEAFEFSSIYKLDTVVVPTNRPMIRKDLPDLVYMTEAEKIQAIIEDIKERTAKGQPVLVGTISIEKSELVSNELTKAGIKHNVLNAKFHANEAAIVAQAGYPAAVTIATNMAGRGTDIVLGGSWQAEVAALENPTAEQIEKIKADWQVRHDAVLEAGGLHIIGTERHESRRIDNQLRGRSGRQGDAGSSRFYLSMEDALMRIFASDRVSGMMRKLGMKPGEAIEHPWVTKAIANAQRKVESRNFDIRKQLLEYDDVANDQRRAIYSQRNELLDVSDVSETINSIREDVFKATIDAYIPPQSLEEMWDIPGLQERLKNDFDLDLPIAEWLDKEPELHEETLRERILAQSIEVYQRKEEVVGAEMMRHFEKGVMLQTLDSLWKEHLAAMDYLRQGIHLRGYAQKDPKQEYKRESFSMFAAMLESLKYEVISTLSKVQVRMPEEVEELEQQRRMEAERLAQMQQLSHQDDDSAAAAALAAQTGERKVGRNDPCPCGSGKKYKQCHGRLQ

`COC1CCN(C(=O)CCc2c(C)nc3ccnn3c2C)CC1`: the Percent Effect was -0.424% in assay [1]; 5.26% in [2]; 1.13% in assay [3]; -0.445% in [4]; -3.64% in the assay on Trypanosoma cruzi; 5.4% in assay [5]. Besides, the Percent Effect in [6] was 1.95%; in the assay listed under Homo sapiens, -10.2%; in [7], 4.43%; in [8], 6.17%; in assay [9], 5.83%.

In the case of `O=C(CCCc1nc2ccccc2[nH]1)N1CCCC(n2cccn2)C1` (stereo unspecified), the Percent Effect in [1] was -4.65%; in assay [2], 10.5%; in assay [3], -3.13%; in [4], 5.64%; in the assay on Trypanosoma cruzi, 8.27%; in assay [5], -5.36%. For the same compound, the Percent Effect in assay [6] is 7.18%; in the assay filed under Homo sapiens it was -2.05%; in assay [7], 5.39%; in [8], 17.1%; in assay [9] it was -12%.

With `Cc1noc2nc(C3CCN(CC4=CCCOC4)CC3)cc(C(F)F)c12`, the Percent Effect was -1.97% in assay [1]; 6.76% in assay [2]; 13.4% in assay [3]; 0.663% in assay [4]; -3.56% with Trypanosoma cruzi; -3.02% in [5]. Moreover, the Percent Effect in assay [6] is 3.28%; in the assay listed under Homo sapiens, 2.72%; in assay [7] it was 7.53%; in [8] it was 11.7%; in [9] it was -11.7%.

Consider `O=C(NCCc1ccsc1)Nc1cccnc1N1CCCC1`, for which the Percent Effect was -3.39% in assay [1]; 26.3% in [2]; -28.7% in assay [3]; 0.502% in [4]; 3.64% with Trypanosoma cruzi; -2.88% in assay [5]. In addition, the Percent Effect in assay [6] is 11.2%; in the assay filed under Homo sapiens, -10.3%; in [7], 8.37%; in assay [8], 35.8%; in assay [9], -9.48%.

As to `Cc1ccc([C@]2(O)CC[C@H]3CN(Cc4cccc(Cl)c4Cl)C[C@H]32)nc1`, the Percent Effect in [1] was -2.93%; in [2], 12.2%; in assay [3], 12.6%; in assay [4], -9.17%; with Trypanosoma cruzi, 1.98%; in [5] it was -0.232%. For the same compound, the Percent Effect was 17.8% in [6]; 51.4% in the assay filed under Homo sapiens; 9.68% in [7]; 16.9% in assay [8]; -15.7% in assay [9].

For `O=C(c1ccccn1)N1CCCC(c2nccn2CC2CCC2)C1` (stereo unspecified), the Percent Effect is -7.93% in [1]; 0% in assay [2]; -15.1% in assay [3]; 2.39% in assay [4]; -2.35% in the assay on Trypanosoma cruzi; -2.27% in [5]. Besides, the Percent Effect in assay [6] is 3.37%; in the assay filed under Homo sapiens it was 7.95%; in assay [7], 0%; in [8], 0%; in assay [9], -2.91%.

Turning to `O=C(c1cnoc1)N1CCC[C@]2(C[C@H](Oc3ncccc3F)CO2)C1`, the Percent Effect in assay [1] is -4.36%; in [2], -30.1%; in assay [3], -3.76%; in assay [4], 25%; in the assay on Trypanosoma cruzi, 9.72%; in [5] it was -5.59%. For the same compound, the Percent Effect in [6] is 11.7%; in the assay filed under Homo sapiens, 9.74%; in assay [7] it was 4.17%; in assay [8] it was 8.64%; in [9], -3.75%.

Turning to `Cn1c(Nc2cn[nH]c2)c(C#N)c(=O)n(C)c1=O`, the Percent Effect in assay [1] is -7.22%; in assay [2] it was 5.41%; in assay [3], -1.11%; in assay [4], -6.81%; in the assay with Trypanosoma cruzi it was -8.31%; in assay [5], -1.74%. Moreover, the Percent Effect is 14.3% in assay [6]; -8.26% in the assay listed under Homo sapiens; -3.23% in assay [7]; 1.24% in [8]; -4.94% in assay [9].

As for `CCCc1nc(N2CCN(CC)CC2)c2c(n1)c(C)nn2CC`, the Percent Effect in [1] is -0.47%; in [2], 7.79%; in assay [3] it was 2.46%; in assay [4], 26.2%; in the assay with Trypanosoma cruzi, 5.01%; in assay [5], -6.9%. In addition, the Percent Effect in [6] was 10.5%; in the assay listed under Homo sapiens it was 10.3%; in assay [7] it was 7.53%; in [8], 16.1%; in assay [9], -5.13%.

For `COc1ccc(C(=O)N2CCCC2c2ccco2)cc1OC` (stereo unspecified), the Percent Effect in [1] is 2.38%; in [2] it was 2.6%; in assay [3], -1.48%; in assay [4], -11.9%; in the assay on Trypanosoma cruzi, -4.24%; in [5] it was -1.94%. For the same compound, the Percent Effect was 14.8% in [6]; 9.23% in the assay listed under Homo sapiens; 3.17% in [7]; 8.97% in assay [8]; -10.7% in assay [9].

For the compound `COC(=O)c1cccn1C1CCN(C(=O)c2cc(F)ccc2F)CC1`, the Percent Effect is -4.16% in assay [1]; 13% in assay [2]; 1.19% in assay [3]; 0.495% in [4]; 4.87% in the assay on Trypanosoma cruzi; -6.76% in assay [5]. Also, the Percent Effect in assay [6] was 3.04%; in the assay listed under Homo sapiens, 19.8%; in assay [7], 5.83%; in assay [8] it was 14.6%; in assay [9] it was -9.49%.
